High-throughput results: PubChem BioAssay, National Center for Advancing Translational Sciences (NCATS)
A selection: hits, their analogues and other compounds. The true share with any hit is near 10%.
HPGD block – blocks human HPGD enzyme activity; P15428; purified HPGD, NADH fluorescence kinetic, PGE2 substrate; Potency, µM, for inactives: at the highest dose activity change, negative = inhibition, actives largely listed as inhibitors; 150,000 tested, 4.3% active; AID 894; active means well fitted inhibition curve with a large enough effect, not every such curve was filed as active; inconclusive means small, poorly fitted or top-dose-only effect, or another doubt; inactive means no such curve, though single readings can be large or run the other way; further: potency means the concentration at half of the fitted maximal effect
Target sequence (P15428 whole entry, looked up): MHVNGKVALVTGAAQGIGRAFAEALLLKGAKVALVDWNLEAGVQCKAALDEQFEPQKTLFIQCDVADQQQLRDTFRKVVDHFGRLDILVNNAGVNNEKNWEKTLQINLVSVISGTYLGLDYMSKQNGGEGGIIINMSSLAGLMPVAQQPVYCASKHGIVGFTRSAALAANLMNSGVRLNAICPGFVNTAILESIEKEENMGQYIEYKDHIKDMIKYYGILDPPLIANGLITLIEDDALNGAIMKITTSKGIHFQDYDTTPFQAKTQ
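20 nM HPGD preincubated 15 min at room temperature with compound in 50 mM Tris-HCl pH 8, 0.01% Tween 20. Started with 1 mM NAD+ and 30 uM prostaglandin E2; NADH fluorescence (360/450 nm) read 5 times over 30-s intervals, last minus first.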
ALDH1A1 inh – ALDH1A1 (human) enzyme inhibition | Purified ALDH1A1, NADH fluorescence, propionaldehyde substrate | Potency, µM (top dose mostly 75.3 µM), without a hit: at the highest dose activity, negative = inhibition, most hits filed as inhibitors | 220,000 tested, 7.3% active | AID 1030; active means well fitted inhibition curve with a large enough effect, not every such curve was filed as active; inconclusive means small, poorly fitted or top-dose-only effect, or another doubt; inactive means no such curve, though single readings can be large or run the other way;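 further: potency means the concentration at half of the fitted maximal effect; plate controls were no enzyme wells and a reference inhibitor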
ALOX12 inhib – inhibitors of human 12-lipoxygenase (ALOX12). purified 12-hLO, xylenol orange hydroperoxide absorbance. 150,000 tested, 0.12% active. AID 1452. Potency, µM (top dose mostly 57.1 µM), for inactives: top-dose activity change, negative = inhibition, hits mostly inhibitors; further: potency means the concentration at half of the fitted maximal effect; nearly all actives have a fitted effect of over 55% in size
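150 nM 12hLO, 25 mM Hepes pH 7.0 + 0.01% Triton X-100; cpd preinc 15 min RT; 40 uM arachidonic acid, 30 min RT; Fe-XO 30 min; A573/A405 ratio as read-out.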
GLA spleen mod – alpha-galactosidase A (human) modulation; P06280; human spleen homogenate, 4MU-alpha-Gal fluorescence, 40 min; Potency, µM (top dose mostly 80 µM), for the others: at the highest dose activity change, negative = inhibition, actives largely listed as inhibitors; 240,000 tested, 0.008% active; AID 2107;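 further: potency means the concentration at half of the fitted maximal effect; 0% = enzyme with vehicle and -100% = no enzyme basal signal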
Target sequence (P06280 32-429 limits assumed): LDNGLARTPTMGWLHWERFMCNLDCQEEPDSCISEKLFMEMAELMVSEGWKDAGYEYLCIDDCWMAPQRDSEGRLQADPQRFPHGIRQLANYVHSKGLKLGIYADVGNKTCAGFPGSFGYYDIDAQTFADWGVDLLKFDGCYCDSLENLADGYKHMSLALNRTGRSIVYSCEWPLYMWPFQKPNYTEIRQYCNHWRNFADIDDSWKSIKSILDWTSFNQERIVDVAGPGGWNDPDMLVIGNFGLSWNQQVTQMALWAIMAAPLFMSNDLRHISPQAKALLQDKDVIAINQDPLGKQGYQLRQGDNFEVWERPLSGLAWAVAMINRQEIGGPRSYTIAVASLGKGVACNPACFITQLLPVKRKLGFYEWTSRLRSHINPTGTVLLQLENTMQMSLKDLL
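Human spleen homogenate (1 ug) as enzyme source, 4-methylumbelliferyl-alpha-D-galactopyranoside 1 mM final, citrate/phosphate pH 5.0 with 0.01% Tween-20. Compounds 40 min at 37C, NaOH/glycine stop; fluorescence Ex 365/Em 440, Hill-fit AC50.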
PNC inhibitor – perinucleolar compartment assembly inhibition | 140,000 tested, 3.1% active | AID 2417 | PC3M PTB-GFP, PNC prevalence imaging, 16 h; stronger effect = lower value | activity change (PNC), negative = inhibition, % at 10 µM;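 active means readout at or below -70, meaning at least 70% loss of cells showing the perinucleolar compartment, a nuclear body marking cancer cells; inconclusive means readout between -30 and a set limit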;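 further: plate controls were DMSO wells for no effect and camptothecin positive control wells for full effect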
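Read-out is percentage of cells bearing a perinucleolar compartment, from automated 20x imaging of fixed, Hoechst-stained PC3M PTB-GFP cells. Cells were seeded 4 h, then exposed 16 h to compound (23 nl of library stock) in duplicate plates.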
GLA inh pH 4.5 – inhibitors of human alpha-galactosidase A at pH 4.5 | P06280 | 230,000 tested, under 10 active | activity change, negative = inhibition, % at 105 µM | purified enzyme, 4-MU-alpha-Gal fluorescence, pH 4.5;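 further: 0% = full activity with enzyme and -100% = basal without enzyme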
Active calls of the source: *; ? = inconclusive; . = no result shown; [ ] = remark or other dose. Unless noted, the call rests on the fitted dose curve; in most records, active means well fitted curve in the direction sought with a large enough effect; inconclusive means small, poorly fitted or top-dose-only effect, or another doubt; inactive means no such curve, though single readings can be large; an effect the other way counts as inactive or inconclusive. Unless noted, on the % scale 0 is the no-effect control and ±100 the full control effect.

SMILES	HPGD block	ALDH1A1 inh	ALOX12 inhib	GLA spleen mod	PNC inhibitor	GLA inh pH 4.5
CS(=O)(=O)N1CCC[C@@]2(CCN(c3ccccc3)C2)C1	-0.3%	?	-4.8%	-0.3%	.	.
NNC(=O)c1ccc(Oc2cc(Cl)cc(Cl)c2)o1	.	0.159µM*	.	-0.5%	.	-3.6
O=C(N/N=C/c1ccc2c(c1)OCO2)c1cc(-c2ccncc2)nc2ccccc12	28.2µM*	1.8%	-1.0%	4.7%	-21.1	-4.7
COc1ccccc1/C=C(/C#N)C(=O)O	.	0.3%	.	-5.8%	.	-2.0
O=C(NCCC1=CCCCC1)c1ccc(Cl)c(S(=O)(=O)N2CCOCC2)c1	1.1%	12.6µM*	-3.1%	8.3%	-18.9	-9.3
CCCCNc1ccc(S(N)(=O)=O)cc1[N+](=O)[O-]	-3.9%	13.9%	-2.7%	2.7%	-112.8*	-11.1
CC(=O)c1ccc(Nc2ccc(-c3ccccc3F)nn2)cc1	.	?	.	3.1%	.	1.7
COc1ccc(C2N(c3cc(Cl)ccc3OC)C(=O)C3CCCN32)cc1 (centres undefined)	-12.7%	10µM*	-3.3%	-2.5%	2.0	22.0
CCOc1ccc(NC(=O)CSc2nnc(-c3ccco3)n2C)cc1	-17.7%	4.9%	-5.4%	-5.5%	9.1	-0.8
Cc1cccc(C(=O)n2c(=S)nc3cc(C)ccn32)c1	.	?	.	9.2%	.	-1.1
Cc1ccc2[nH]c(-c3ccccc3)cc(=O)c2c1	?	-26.5%	-2.2%	2.7%	-111.0*	7.9
COc1ccc(S(=O)(=O)NCCSC(C)(C)C)c(Cl)c1Cl	?	2.38µM*	-13.3%	2.8%	-7.9	3.1
COc1ccc(OC)c(N(CC(=O)Nc2cccnc2)S(=O)(=O)c2ccc(C)cc2)c1	7.08µM*	-7.2%	11.8%	-1.5%	13.3	0.6
COc1ccc(NC2=NCC(=O)N2c2ccccc2)c(OC)c1	1.9%	2.8%	-1.2%	6.1%	-94.4*	0.5
CC(=O)NC(C)c1nc2ccccc2n1C(C)C (centres undefined)	-15.4%	6.3%	3.5%	-1.4%	-119.3*	-2.0
O=C(COc1ccc(/C=N/NC(=O)C(=O)N2CCCCCC2)cc1)Nc1ccccc1Cl	?	-1.3%	-3.7%	5.7%	?	-2.4
CCOC(=O)OCC1OC(c2cc(C)cc(C)c2)C=CC1OC(=O)OCC (centres undefined)	.	?	.	-4.0%[17.5 µM]	.	.
CCn1c(SCC(=O)N2CCN(c3ccccc3)CC2)nc2c(c1=O)SC(C)C2 (centres undefined)	-28.5%	2.24µM*	0.6%	2.5%	-25.4	2.8
O=C(O)CN(CC(=O)O)c1ccccc1OCCOc1ccccc1N(CC(=O)O)CC(=O)O	.	.	.	-12.3%	.	.
C=CCOC(=O)C(C(C)=O)C(NC(=O)OC)c1ccc(F)cc1 (centres undefined)	.	20.6%[13.5 µM]	.	5.2%[17.5 µM]	.	.
Cc1cccc(N2CCN(C(=S)c3ccc(-c4ccccc4[N+](=O)[O-])o3)CC2)c1	-22.2%	?	-3.6%	1.1%	12.3	-6.7
COc1cc(SC)ccc1C(=O)Nc1ccon1	-23.3%	20µM*	1.6%	8.2%	?	10.3
CS(=O)(=O)N(CC(=O)NCCSC1CCCCC1)c1ccc2c(c1)OCO2	-8.7%	?	-2.6%	3.4%	38.0	-5.9
Cc1ccc(S(=O)(=O)NCc2ccc(C(=O)NCCCN3CCC(Cc4ccccc4)CC3)cc2)cc1	.	-13.5%	.	8.4%	.	-8.6
O=C(COC(=O)c1ccc(Cl)nc1)c1ccc2c(c1)OCCO2	.	-4.3%	.	-2.3%	.	-2.2
SMILES	HPGD block	ALDH1A1 inh	ALOX12 inhib	GLA spleen mod	PNC inhibitor	GLA inh pH 4.5
c1ccc2c(CSc3nnc(-c4ccncc4)o3)cccc2c1	25.1µM*	-12.6%	-2.2%	-6.4%	3.7	-7.7
CN1c2ccccc2C(C)(C)C12CC(c1ccc(S(=O)(=O)N3CCCCC3)cc1)=NO2 (centres undefined)	-8.2%	10.5%	-2.0%	-7.0%	?	-3.8
COC(=O)c1cccc(-n2c(C)cc(C=O)c2C)c1	-13.0%	7.94µM*	-8.3%	0.3%	5.4	1.9
CCOc1ccc(Oc2c(/C=N/NC(=O)COc3ccccc3OC)c(C)nn2-c2ccccc2)cc1	-2.8%	?	0.1%	-6.8%	?	-17.8
O=C(CCCCCNC(=S)Nc1ccccc1)C[N+](=O)[O-]	.	3.55µM*	.	-2.3%	.	-0.5
CC1=CC(C)(C)N(C(=O)CNC2CCCC2)c2cc(C)ccc21	.	?	.	-8.8%	.	-1.6
Cc1onc(-c2ccccc2)c1C(=O)N1CCN(S(=O)(=O)c2ccc3c(c2)OCCO3)CC1	-8.1%	3.16µM*	-7.1%	3.3%	?	-3.3
CCC(=O)NC[C@H](Cc1ccc(OCCc2nc(-c3ccccc3)oc2C)cc1)N/C(C)=C\C(=O)c1ccc(C(F)(F)F)cc1	.	.	.	-2.1%	.	.
COc1cccc(Nc2ncc3nc(C)c(=O)n(Cc4cccs4)c3n2)c1	.	?	.	2.1%	.	.
COc1ccc2cc(/C=C3\SC(=S)NC3=O)c(N3CCOCC3)nc2c1	20µM*	21.9%	5.9%	0.8%	?	-9.2
O=C(Cc1nnc(NC(=O)Nc2ccccc2F)s1)NCc1ccccc1	.	.	.	10.7%	.	0.6
O=C(NCCN1CCCC1)c1ccc(Cc2nc3ccccc3[nH]2)cc1	-3.4%	8.7%	0.3%	.	.	.
COC(=O)C1=C(C)N(Cc2ccccc2)C(=O)N[C@@H]1c1ccccc1	-2.7%	2.0%	.	2.0%	.	-3.3
Cc1cc2cc(C)c3nnc(SCC(=O)Nc4ccc(S(=O)(=O)N5CCCCC5)cc4)n3c2cc1C	-13.8%	?	0.4%	6.2%	28.2	5.2
CNc1nc(-c2ccc3c(c2)CCN3C(=O)CC(C)(C)C)c(C)s1	.	-13.2%	.	-1.0%	.	1.7
Cc1cc(C(=O)COC(=O)c2ccc(Br)o2)c(C)n1Cc1ccco1	.	?	.	-9.2%	.	-2.2
O=C(O)C1CC(CCCP(=O)(O)O)CCN1 (centres undefined)	.	.	.	7.9%	.	.
O=C(NC1CCCCCC1)c1ccc(N2CCCC2=O)cc1	?	-1.9%	-3.2%	-13.1%	?	1.8
CCC(=O)Nc1nnc(CCc2ccccc2)s1	-25.5%	?	5.6%	2.6%	46.1	-4.4
Cc1ccc(C)c(-n2nnnc2Sc2nnnn2-c2ccccc2)c1	-7.1%	22.4µM*	-1.8%	-4.5%	-0.4	-1.1
CN(C)S(=O)(=O)c1ccc(C(=O)NCc2nnc(SCC(=O)Nc3ccc(F)cc3)n2-c2ccc(F)cc2)cc1	-11.9%	7.08µM*	-0.2%	-4.4%	36.6	-5.1
C=CCn1c(-c2csc3c2CCC(C)C3)n[nH]c1=S (centres undefined)	20µM*	?	-15.9%	-7.4%	?	-13.5
CSc1ccccc1-n1nnnc1SCC(=O)NCc1cccs1	-10.7%	15.8µM*	-5.8%	18.4%	?	-10.4
CC1CC(=O)NN=C1c1ccc(NCCO)c([N+](=O)[O-])c1 (centres undefined)	-15.9%	-2.0%	3.7%	5.1%	-7.2	-3.7
Cc1cc(C)c2cc(CN(Cc3ccc4c(c3)OCO4)Cc3nnnn3Cc3ccco3)c(=O)[nH]c2c1	-28.4%	4.47µM*	-29.4%	-4.1%	5.6	-23.2
